# Bioassay records deposited in PubChem by National Center for Advancing Translational Sciences (NCATS).
# KinaseGlo FLuc: Counterscreen for Luciferase (Kinase-Glo TM) Inhibition; Kinase-Glo luciferase, ATP luminescence, 8 min; Potency, µM (series often up to 38.3 µM), for inactives: at the highest dose activity change, negative = inhibition, actives largely listed as inhibitors; 200,000 compounds, 0.28% hits; AID 1379, 2008; further: on the % scale 0 is the no-effect control and ±100 the full control effect; nearly all actives have a fitted effect of over 60% in size
#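 Substrate mix (final 50 mM imidazole pH 7.2, 50 mM KCl, 7 mM MgCl2, 10 uM ATP, 0.01% Tween 20, 0.05% BSA) plus pin-tool compound, then Kinase-Glo detection mix; 8 min ambient, luminescence read.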
# LMNA splice mod: qHTS Assay for Modulators of Lamin A Splicing; HeLa LMNA splicing GFP/RFP minigene ratio, 48 h; Potency, µM (doses to about 46.1 µM), for inactives: top-dose ratio change, negative = inhibition, usual class: inhibitors; 200,000 compounds, 0.01% hits; active means well fitted inhibition curve with a large enough effect in the signal ratio, with a control signal flat, not every such curve was filed as active; inconclusive means small, poorly fitted or top-dose-only effect, or effect the other way, or a change in a side signal; the % refers to the signal ratio; further: on the % scale 0 is the no-effect control and ±100 the full control effect
#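 S3 HeLa stable clones carrying a lamin A-EGFP splicing minigene plus DsRed2 were seeded at 600 cells/well in Opti-MEM with 2% FBS, pin-dosed and incubated 48 h at 37°C. Acumen cytometry (488 nm) gave the GFP/RFP total-intensity ratio.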
# HTT ATP protect: qHTS Multiplex Assay to Identify Dual Action Probes in a Cell Model of Huntington: Cytoprotection (ATP). AID 1471, 2008. PC12 HTT-Q103 induced, cytoprotection, ATP luminescence, 40 h. Potency, µM (highest dose often 56.4 µM), for inactives: cytoprotection (ATP increase), hits mostly activators. 230,000 compounds, 0.14% hits; further: % of control where 0% means no effect; nearly all actives have a fitted effect of over 45% in size
#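 PC12 cells with ecdysone-inducible HTT exon 1 Q103-GFP, induced with 100 nM tebufenozide and co-treated with library compounds in a dose series (1536-well, 1500 cells/well). Cytoprotection read as ATP content by ATPlite luminescence.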
# HttQ103 aggreg: qHTS Multiplex Assay to Identify Dual Action Probes in a Cell Model of Huntington: Aggregate Formation (GFP); Potency, µM (highest dose often 46.1 µM), for inactives: at the highest dose activity change, negative = inhibition, usual class: inhibitors; 220,000 compounds, 1.1% hits; PC12 HttQ103-GFP aggregates, Acumen cytometry, 40 h; further: on the % scale 0 is the no-effect control and ±100 the full control effect; nearly all actives have a fitted effect of over 60% in size
#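 Compounds (qHTS titration) were added to PC12 cells expressing an ecdysone-driven HTT exon 1 Q103–GFP fusion after induction with 100 nM tebufenozide. Aggregate formation was measured as GFP objects in cell lysates.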
# HPGD inh: qHTS Assay for Inhibitors of HPGD (15-Hydroxyprostaglandin Dehydrogenase); Potency, µM, for inactives: top-dose activity change, negative = inhibition, usual class: inhibitors; purified HPGD, NADH fluorescence kinetic, PGE2 substrate; AID 894, 2007; 150,000 compounds, 4.3% hits; 15-hydroxyprostaglandin dehydrogenase [NAD(+)] (Homo sapiens), P15428; active means well fitted inhibition curve with a large enough effect, not every such curve was filed as active; inconclusive means small, poorly fitted or top-dose-only effect, or another doubt; inactive means no such curve, though single readings can be large or run the other way; further: on the % scale 0 is the no-effect control and ±100 the full control effect
#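 NADH formation kinetics: reaction with 30 uM PGE2 and 1 mM NAD+ (final), 20 nM enzyme, Tris-HCl pH 8 with Tween 20, after 15 min compound preincubation at room temperature. Fluorescence change, last versus first of five reads.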
# ALDH1A1 block: qHTS Assay for Inhibitors of Aldehyde Dehydrogenase 1 (ALDH1A1) | Aldehyde dehydrogenase 1A1 (Homo sapiens), P00352 | Purified ALDH1A1, NADH fluorescence, propionaldehyde substrate | Potency, µM (series often up to 75.3 µM), for inactives: top-dose activity, negative = inhibition, most hits filed as inhibitors | 220,000 compounds, 7.3% hits | AID 1030, 2008; active means well fitted inhibition curve with a large enough effect, not every such curve was filed as active; inconclusive means small, poorly fitted or top-dose-only effect, or another doubt; inactive means no such curve, though single readings can be large or run the other way;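 further: plate controls were no enzyme wells and a reference inhibitor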
# Target sequence (P00352 whole entry, looked up): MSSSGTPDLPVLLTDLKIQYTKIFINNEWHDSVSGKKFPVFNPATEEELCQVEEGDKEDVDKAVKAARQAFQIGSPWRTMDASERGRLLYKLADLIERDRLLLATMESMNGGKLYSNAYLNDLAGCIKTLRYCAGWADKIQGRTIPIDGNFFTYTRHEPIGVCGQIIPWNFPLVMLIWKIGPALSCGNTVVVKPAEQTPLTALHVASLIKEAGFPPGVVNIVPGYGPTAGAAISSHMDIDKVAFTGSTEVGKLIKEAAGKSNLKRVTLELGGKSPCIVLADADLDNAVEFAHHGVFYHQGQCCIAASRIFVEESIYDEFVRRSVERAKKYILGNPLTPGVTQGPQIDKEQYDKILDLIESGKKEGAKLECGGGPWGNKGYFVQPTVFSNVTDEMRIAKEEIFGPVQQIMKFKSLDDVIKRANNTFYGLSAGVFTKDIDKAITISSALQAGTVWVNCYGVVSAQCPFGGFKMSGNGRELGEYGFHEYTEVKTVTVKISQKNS
# * marks the source's active call; other numbers are inactive results; ? = inconclusive; . = no result given; ! = a repeat was not active; [ ] = dose if it differs, or a comment. Compounds with a hit are over-represented: about 9% of the library has one in this group of screens. Unless noted, the call rests on the fitted dose curve; in most records, active means well fitted curve in the direction sought with a large enough effect; inconclusive means small, poorly fitted or top-dose-only effect, or another doubt; inactive means no such curve, though single readings can be large; an effect the other way counts as inactive or inconclusive. Potency means the concentration at half of the fitted maximal effect.
SMILES,KinaseGlo FLuc,LMNA splice mod,HTT ATP protect,HttQ103 aggreg,HPGD inh,ALDH1A1 block
COc1ccc(C2CC2/C(C)=N/OC(=O)c2cccs2)cc1 (stereo not given),-2.4%,14.7%,3.5%[10 µM],8.4%,22.4µM*,-14.3%
Cn1c(=O)oc2cc(S(=O)(=O)NCc3ccncc3)ccc21,1.2%,?,-22.6%[0.074 µM],8.91µM*,-1.3%,-3.6%
O=C(CSc1nnc(Cn2nnc3ccccc32)o1)N(Cc1ccc(Cl)cc1)c1ccccc1,0.0%,?,-12.8%,7.08µM*,-20.6%,-15.2%
COc1ccc(C(=O)NNC(=O)c2cc3cccc(OC)c3oc2=O)cc1,-2.2%,-7.6%[46 µM],-27.3%,-5.8%,.,-1.8%
Cc1ccc2cc(C)c(SCC(=O)Nc3ccc(S(=O)(=O)N4CCCC4)cc3)nc2c1,.,.,25.7%[10 µM],10.3%[9.22 µM],.,.
CCOC(=O)c1c(C)c(C(=O)NCc2ccc(OC)cc2)c(C)n1C,2.8%,.,.,-12.1%,.,7.94µM*
COCCN=C1Sc2nc3cc4c(cc3cc2CN1CC1CCCO1)OCO4 (stereo not given),-1.9%,.,4.7%[10 µM],-1.9%[9.22 µM],.,?
COc1ccc(-n2cc(-c3ccc(OC(F)F)cc3)[n+]3c2CCCCC3)cc1,-2.0%,?,-4.6%[10 µM],15.8µM*,.,2.8%
CN(C)c1ccc(C(=S)N2CCN(c3ccc([N+](=O)[O-])cc3)CC2)cc1,.,.,-4.2%[10 µM],-6.6%[9.22 µM],.,1µM*
Cc1ccc(NC(=O)CN2C(=O)N/C(=C/c3ccc(C)o3)C2=O)cc1,4.0%,-4.0%,-16.7%,23.5%,?,12.6µM*
CCCc1[nH][nH]c(=O)c1C(c1cccc(Cl)c1)C(C#N)C#N (stereo not given),0.9%,-2.4%,5.4%,-12.7%[9.22 µM],15.8µM*,14.1µM*
Cc1noc(C)c1CSc1nnc(-c2ccccc2)n1N,14.5%,7.8%,-7.1%,-0.3%,20µM*,10µM*
Cc1c(NC(=O)COC(=O)c2ccccc2Cl)c(=O)n(-c2ccccc2)n1C,0.7%,.,-19.0%,1.0%,.,0.9%
O=C(NNC(=O)c1cc(-c2ccc(Cl)cc2Cl)nc2ccccc12)Nc1ccccc1,-1.8%,6.0%,-54.1%,-12.2%,-12.9%,2.5%
CC1=CC(=O)C2=C(C)C[C@H](OC(=O)Cc3ccccc3)C3[C@H](OC(=O)[C@H]3C)C12 (stereo not given in full),-0.2%,.,-21.2%,.,-2.6%,?
Cn1c(Oc2ccc(F)cc2)c(C=O)c2ccccc21,0.6%,.,-49.2%,-29.8%,.,2.1%
Cc1cc(C2=NNC(=Nc3ccccc3)SC2)c(C)n1C,-4.3%,.,4.7%,-8.1%,.,?
C[C@]12CC[C@@H]3c4ccc(O)cc4CC[C@H]3[C@@H]1CC[C@@H]2OC(=O)CCC(=O)O,13.3%,?,.,14.5%,-18.7%,-9.7%
O=C(Nc1ccc(S(=O)(=O)N2CCOCC2)cc1)c1cccnc1,.,.,14.1%[10 µM],8.4%[9.22 µM],.,3.5%
COc1cccc(-c2cc(C(=O)N3CCN(Cc4ccccc4)CC3)no2)c1,.,?,-0.4%,5.0%,.,9.1%
N/C(CC(=O)Nc1cc(C(F)(F)F)ccc1Cl)=N\O,-1.7%[7.66 µM],.,-3.3%[10 µM],-13.4%[9.22 µM],-3.5%,28.2µM*!
COc1ccc(CN2C(=O)c3cccnc3C2Nc2ccc(C)cc2)cc1 (stereo not given),-3.1%,-2.9%,-57.6%,4.1%,-13.6%,0.7%
CNC(=O)CSc1nnc(-c2ccc3c(c2)OCO3)n1C,-0.6%,?,6.3%[10 µM],-7.0%[9.22 µM],.,0.6%
O=C(Cc1c[nH]c2ccccc12)Nc1cccc(S(=O)(=O)N2CCCCC2)c1,0.4%,?,.,12.7%,.,-8.1%
